Laboratory results from PubChem BioAssay (NCI).
About 83,000 compounds went through this panel and 20% of them were active in at least one assay; those are over-represented in the sample as a whole.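 Growth was measured after 48 h exposure to one concentration of compound in 96-well plates. Values under 10 count as active.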 A number with no mark means an inactive call. Activity calls are given as the source filed them.

system: HL-60(TB) leukemia; assay: NCI-60 one-dose screen, 48 h (100 = growth as untreated, 0 = no growth, -100 = all killed); details: 10 µM unless noted

Row | Structure (SMILES) | growth
1 | COc1ccc(-c2nnc(/N=C3/C(=O)Nc4ccc(Br)cc43)o2)cc1 | 60.4%
2 | O=C(CSc1nc2ccccc2c(=O)n1-c1ccc(Cl)cc1)N/N=C/c1ccc(Oc2ccc(Cl)cc2)cc1 | 111%
3 | C#C[C@]1(O)CC[C@H]2[C@@H]3CC=C4c5sc(C6CCOCC6)nc5CC[C@]4(C)[C@H]3CC[C@@]21C | 56.7%
4 | Cc1sc2nc(NCc3ccccc3Cl)[nH]c(=O)c2c1C | 75.1%
5 | COc1ccc(/C=C2\SC(=Nc3cc(C)on3)NC2=O)cc1 | 94.6%
6 | COc1cc(/C=N/n2cnc3oc(-c4ccccc4)cc3c2=N)cc(CN2CCN(C)CC2)c1O | 110%
7 | O=C(N/N=C\c1ccc(Cl)cc1)c1ccc2nc(-c3ccc(Br)cc3)[nH]c2c1 | 41.5%
8 | COc1ccc(/C=N/NC(=O)c2[nH]c3ccc(Br)cc3c2-c2ccccc2)s1 | -44.2% (active)
9 | O=C(Nc1cccc(-c2nc(-c3ccc(NC(=O)c4cccs4)cc3Cl)no2)c1)Nc1ccc(NC(=O)C2CC2)c(C(F)(F)F)c1 | 6.9% (active)
10 | Cn1ccnc1C(=O)/C=C/c1ccc(NC(=O)c2ccc(F)cc2)cc1 | 11.8%
11 | CCN1C(=O)N(CC)C2SC(N/N=C/c3ccccc3F)=NC21 (centres undefined) | 0.098% (active)
12 | CC1(C)[C@@H](O)CC[C@]2(C)[C@H]3CC[C@@H]4[C@H]5[C@H](C(=O)/C=C\c6ccccn6)CC[C@]5(O)CC[C@@]4(C)[C@]3(C)CC[C@@H]12 | -24.5% (active)
13 | O=C(CN1C(=O)S/C(=C\c2ccccc2)C1=O)Nc1ccc(C(=O)/C=C/c2cc3ccccc3nc2Cl)cc1 | 80.2%
14 | C#Cc1nc(C2=C(C)/C(=N/OCc3ccccc3)CC2)cs1 | -54.1% (active)
15 | COc1ccc(-c2cc(-c3ccc(N4CCOCC4)cc3)n3c(n2)nc2ccccc23)cc1OC | 71%
16 | Cc1ccc(-c2csc(N/N=C/c3cccs3)n2)cc1 | 84.2%
17 | Cc1ccc(C(=O)NN2C(=O)/C(=C/C=C/c3ccco3)SC2=S)cc1 | 30.4%
18 | CN1CCN(Cc2ccc(NC(=O)c3cncc(C#Cc4[nH]nc5ncncc45)c3)cc2C(F)(F)F)CC1 | 21.5%
19 | O=S(=O)(NCCNc1nccc(-n2cnc3ccccc32)n1)c1ccc(Cl)cc1 | 113%
20 | O=C1CC(=O)N2CSCN(C(c3ccccc3)c3nc4ncncc4[nH]3)C2=N1 (centres undefined) | 118%

Row | Structure (SMILES) | growth
21 | Clc1nc2ccccc2nc1-c1nnc(C2CCCCC2)o1 | 66.6%
22 | CCO/C=N/C1=C(C#N)C(c2ccc(Cl)cc2)c2sc3c(CC)cccc3c2O1 (centres undefined) | -0.966% (active)
23 | C#Cc1cc(OC)c(C(=O)Nc2ccc(F)cc2C(=O)Nc2cccc(S(=O)(=O)C(F)(F)F)c2)cn1 | -51.6% (active)
24 | C=CCn1c(SCC(=O)Nc2cccc(C(=O)/C=C/c3ccc(Cl)cc3)c2)nc2ccccc2c1=O | 103%
25 | O=C(c1ccc(O)cc1)[C@@H]1[C@@H]2CCCN2[C@@]2(C(=O)N(C(=O)c3ccc(F)cc3)c3ccccc32)[C@H]1c1ccc(F)cc1 | 78.6%
26 | CCOC(=O)c1c(NCC(=O)Nc2ccc(Br)cc2)sc2c1CCCC2 | 28.9%
27 | Cc1ccc2c(n1)C(=O)C(Cl)=C(Nc1ccc(C)c(C)c1)C2=O | 58.4%
28 | NS(=O)(=O)Oc1ccc2nc(Nc3ccc(F)c(F)c3)ccc2c1 | 71.3%
29 | Cc1ccc(Cc2cnc(NC(=O)/C(C#N)=C/c3ccc(-c4ccc(Cl)cc4)o3)s2)cc1 | 88.5%
30 | COC[C@@]1(C)CC[C@]2(C)CC[C@]3(C)C(=CC[C@@H]4[C@@]5(C)CCCNC(C)(C)[C@@H]5CC[C@]43C)C2C1 (some centres undefined) | 48.3%
31 | C/C(=C(/C)C1CC1CCN(C(=O)c1ccccn1)S(=O)(=O)c1ccc(C)cc1)C1CCCCC1 (centres undefined) | 97.4%
32 | COc1ccc(-c2nc3ccc(-c4nnc(SCC(=O)Nc5ccc(C(=O)/C=C/c6ccc(Cl)cc6)cc5)o4)cc3[nH]2)cc1 | 94.1%
33 | O=C(CSc1nnc(-c2ccc(Cl)cc2)n1-c1ccccc1)Nc1cccc(Cl)c1 | 89.8%
34 | C#CCn1cc(/C=N/Nc2nc(-c3ccc(Br)cc3)cs2)c2ccccc21 | 107%
35 | CCOC(=O)/C(F)=C/C1CC1C1CCCCC1 (centres undefined) | 98.7%
36 | NC(=O)N1N=C(c2cc3ccccc3oc2=O)CC1c1cn(-c2ccccc2)nc1-c1ccc(Cl)cc1 (centres undefined) | 47%
37 | COc1ccc(/C=C/C(=O)c2nnn(-c3ccc(Br)cc3)c2C)cc1OC | 47.1%
38 | COc1ccc(-c2cc(-c3ccc(Cl)cc3)c(C#N)c(=O)n2Cc2ccc(C(=O)O)cc2)cc1 | 92.1%
39 | Cc1ccc(-c2cc(-c3ccc(N(C)C)cc3)n3c(n2)nc2ccccc23)cc1 | 67.1%
